Experimental data published in PubChem BioAssay (NCATS).
Inconclusive results are not listed. Activity calls are given as the source filed them. Calls follow the shape of the dose curve; as a rule, active = well fitted cell-killing curve with a large enough effect; inconclusive = small, poorly fitted or top-dose-only effect; inactive = flat fitted curve, though single readings scatter.

experiment: Cell Viability - LYMP2-006 (AID 978); conditions: LYMP2-006 lymphoblastoid cell viability, qHTS; series mostly up to 92.2 µM; activity change, negative = cytotoxicity: at the top concentration; also: nearly all actives have a fitted effect of over 60% in size
From the text: NIH Chemical Genomics Center [NCGC]
NIH Molecular Libraries Screening Centers Network [MLSCN]
National Institutes of Environmental Health Sciences [NIEHS]
National Toxicology Program [NTP]
We have developed a 1536-well cell-based assay for quantitative high throughput screening (qHTS) against a number of cell lines to determine in vitro cytotoxicity of small molecules. This particular assay uses a human lymphoblastoid cell line (LYMP2-006) purchased from Coriell Institute for Medical Research.
NCGC Assay Protocol Summary:
The CellTiter-Glo luminescent cell viability assay (Promega) is a homogeneous method to measure the number of viable cells in culture. The end point readout of this assay is based on quantitation of intracellular ATP, an indicator of metabolic activity, using the luciferase reaction. Luciferase catalyzes the oxidation of beetle Luciferin to oxyluciferin and light in the presence of ATP. The luminescent signal is proportional to amount of ATP present.
Using the CellTiter-Glo luminescent cell viability assay, the amount of cellular ATP was measured in the lymphoblastoid cell line with complete culture medium following compound treatment for 24 hours. The assay was performed in opaque white Kalypsys 1536-well plates. In the screen, tetraoctylammonium bromide was used as positive control. Library compounds were measured for their ability to cause acute toxicity in the cell line, as reflected by a decrease in intracellular ATP levels, in a concentration-dependent manner. […] AC50 values were determined from concentration-response data modeled with the standard Hill equation.
qHTS protocol for CellTiter Glo lymphoblastoid cellular assay
[Step] [Parameter] [Value] [Description]
1. Reagent; 5 uL; 2500 lymphoblastoid cells/well
2. Time; 5 hr; 37 C incubation
4. Controls; 23 nL; Tetraoctylammonium bromide 6.4pM to 92 uM
5. Time; 24 hr; 37 C incubation
6. Reagent; 5 uL; CellTiter Glo reagent
7. Time; 30 min; Room Temperature
8. Detection; Luminescence; Viewlux plate reader
Keywords: cell viability, cytotoxicity, lymphoblastoid cell line, luminescence, NTPHTS, NTPHTS_NCGC, NIEHS, DSSTox, MLSMR, MLSCN, NIH Roadmap, qHTS, NCGC
% is scaled to controls: 0 for no effect and ±100 for the full control effect; potency is read from the fitted curve at half-maximal effect.

Compound | activity change, negative = cytotoxicity | Potency
O=C(O)/C=C/c1ccc(/C=C/C(=O)O)cc1 | -11.5% (inactive) | –
c1cc2c3c(c1)ccc1cccc(c13)C2 | -16.5% (inactive) | –
Cc1cc2nc(N)sc2cc1C | -28% (inactive) | –
OC1CCCCC1 | 20.4% (inactive) | –
CN(C)c1ccc(Cc2ccc(N(C)C)cc2)cc1 | -5.79% (inactive) | –
CCc1ccc(C(c2ccc(CC)cc2)C(Cl)Cl)cc1 | -0.63% (inactive) | –
C=CC1CO1 (stereo not given) | 9.16% (inactive) | –
CCCCNCC | -8.57% (inactive) | –
c1c[nH]cn1 | 10.3% (inactive) | –
COc1ccc(C)cc1N | -8.72% (inactive) | –
O=[N+]([O-])c1ccccc1Nc1ccccc1 | -6.73% (inactive) | –
Nc1ccc(N=Nc2ccccc2)c(N)c1 | -14.2% (inactive) | –
C[Si](C)(C)Cl | 0.876% (inactive) | –
C/C=C/C=C/C=O | – | 39.8 µM (active)
Oc1c(Cl)cc(Cl)c(Cl)c1Cl | -12.2% (inactive) | –
Clc1nc2ccccc2nc1Cl | -13.9% (inactive) | –
Nc1ccccc1O | -18.4% (inactive) | –
c1ccc2ncccc2c1 | 0.332% (inactive) | –
OCC(CBr)(CBr)CBr | -5.96% (inactive) | –
CCCCC(CC)COP(=O)(OCC(CC)CCCC)OCC(CC)CCCC (stereo not given) | 6.03% (inactive) | –

Compound | activity change, negative = cytotoxicity | Potency
COc1ccc(C(=O)Nc2ccccc2)cc1[N+](=O)[O-] | -17.5% (inactive) | –
Nc1cnn([C@@H]2O[C@H](CO)[C@@H](O)[C@H]2O)c(=O)n1 | 12.9% (inactive) | –
C=CC(=O)OCCCCCCOC(=O)C=C | – | 50.1 µM (active)
CCCCC(CC)COC(=O)COc1ccc(Cl)cc1Cl (stereo not given) | -4.75% (inactive) | –
O=C(O)c1ccc([N+](=O)[O-])cc1 | 7.57% (inactive) | –
CCOC(=O)C1OC1c1ccccc1 (stereo not given) | -1.65% (inactive) | –
c1ccc(CSCc2ccccc2)cc1 | -8.45% (inactive) | –
NC(=O)c1ccc([N+](=O)[O-])cc1 | 1.46% (inactive) | –
c1ccc(SCCSc2ccccc2)cc1 | 2.67% (inactive) | –
Cc1ccc(S(N)(=O)=O)cc1 | 6.78% (inactive) | –
c1ccncc1 | 4.13% (inactive) | –
N=C1C=CC(=C(c2ccc(N)cc2)c2ccc(N)cc2)C=C1 | – | 10 µM (active)
COc1cc(-c2ccc(N=C=O)c(OC)c2)ccc1N=C=O | -7.25% (inactive) | –
CC(=O)c1ccc(Cl)c(Cl)c1Cl | -0.135% (inactive) | –
Brc1ccc(-c2ccccc2)cc1 | -0.358% (inactive) | –
CC(C)S | -3.74% (inactive) | –
c1ccc(Nc2cccc3ccccc23)cc1 | -5.34% (inactive) | –
O=[N+]([O-])c1ccc(F)cc1F | -19.5% (inactive) | –
Cc1ccccc1OCC1CO1 (stereo not given) | -9.15% (inactive) | –
CC(=O)Nc1cccc(C)c1 | -8.69% (inactive) | –
